Screening results: PubChem, Broad Institute
aSyn UTR act: Activators working through SNCA 5'UTR binding (MLPCN). alpha-synuclein 5'UTR reporter, activators screen. activity score, % (tested at 7.5 µM), hits read low. 7.1% of 300,000 active. AID 1814; in the data active = activity score below about -60%
Active calls of the source: *. The list is a sample of the results.

SMILES | aSyn UTR act
COc1ccccc1N1CCN(/N=C/C(Cl)=C/c2ccccc2)CC1 | -159*
CCc1ccc(NC(=O)C(=O)c2cn(CC(=O)N3CCCCC3)c3ccccc23)cc1 | -70*
Cc1ccc(CONC(=O)c2ccccc2)cc1 | -101*
CCOc1ccc2c(c1)sc(=NC(=O)C1CC1)n2C | -215*
Clc1cc(Cl)c(OCc2nc(-c3ccccn3)no2)cc1Cl | -85*
CCC(=O)Nc1cc(C(=O)OCC(=O)c2ccccc2Cl)ccc1C | -168*
COC(=O)c1ccc(-c2ccc(F)cc2)nc1C | -192*
Cc1oc2c(c1C(=O)N1CCC(C)CC1)C(=O)c1ccccc1C2=O | 83
COc1ccc(NC(=O)C(=O)N/N=C\c2ccc(CNC(=O)C(=O)Nc3ccc(C)c(C)c3)o2)c(OC)c1 | 88
S=C(Nc1ccc(Nc2ccccc2)cc1)NN1CCOCC1 | -99*
Cc1ccccc1-n1c(C)nnc1SCc1nc2ccccc2s1 | -250*
CC(=O)Nc1ccc(-c2nnc(SCC(=O)Nc3ccc4c(c3)oc3ccccc34)n2C)cc1 | -92*
Cc1ccc(-c2nc3ccccc3s2)cc1S(=O)(=O)N1CCOCC1 | -66*
Nn1c(SCc2ccccc2)nnc1-c1ccccn1 | -70*
CN=c1scc(-c2ccco2)n1/N=C/c1ccc(O)c(O)c1 | -242*
O=C(Nc1cccs1)Nc1ccc(Br)cc1F | -185*
O=C(Cn1cnc2ccccc21)c1ccc(Cl)cc1 | -71*
Cc1ccnc(NC(=O)COc2ccc(Cl)cc2)n1 | -83*
Cc1nn(C)cc1/C=C/C(=O)c1ccc(O)cc1 | -229*
N#CC1=C(N)Nc2nc3ccccc3n2C1c1ccc(F)cc1 (stereo unspecified) | -117*
O=C(N/N=C/c1cccc([N+](=O)[O-])c1)c1c[nH]c2ccccc12 | -124*
CCC(=O)c1ccc(OCC(O)Cn2nnc3ccccc32)cc1 (stereo unspecified) | -74*
CC(=O)c1ccc(NC(=O)c2cc3nc4c(c(C(F)(F)F)n3n2)CCCC4)cc1 | -75*
O=c1c(-c2ccccc2)c[nH]n1-c1cccc([N+](=O)[O-])c1 | -87*
O=C(NC1CCCCC1)c1ccc([N+](=O)[O-])o1 | -79*
SMILES | aSyn UTR act
CCCCCN1CC(O)=C(c2nc3ccccc3[nH]2)C1=N | -117*
COCC(C)NC(=O)CCc1nnc(C2(c3ccc(Cl)cc3)CCC2)o1 (stereo unspecified) | -81*
CCOC(=O)c1sc(N2C(=O)C(O)=C(C(=O)c3ccco3)C2c2cccc(Cl)c2)nc1C (stereo unspecified) | -81*
O=C(Nc1ccc(NC(=O)c2ccco2)cc1)c1cnccn1 | -67*
CCOC(=O)c1sc(NC(=O)CSc2nc3c(cc2C#N)CCCCC3)c(C#N)c1C | -143*
COc1ccc(Cn2c(-c3ccco3)nc3oc4cc(OC)ccc4c(=O)c3c2=O)cc1 | -92*
NS(=O)(=O)c1cccc(NC(=O)/C=C/c2cccs2)c1 | -101*
CC(C)CN=CC1=C(O)c2ccccc2C1=O | -83*
CCCN(CCC)S(=O)(=O)c1ccc(C(=O)Nc2nnc(-c3cccc(OC)c3)o2)cc1 | 70
O=C(CNc1ccccc1)N/N=C/c1c(O)ccc2ccccc12 | 69
C=CCn1c(SCc2cc(C(C)=O)ccc2OCC)nc2ccccc2c1=O | 104
C/C(=N/NC(=O)c1cccs1)c1ccco1 | -100*
CC(=O)c1sc(NC(=O)c2ccccc2F)nc1-c1ccccc1 | -124*
O=[N+]([O-])c1ccc(N/N=C/c2cn(-c3ccccc3)nc2-c2ccccc2)cc1 | -71*
Cc1c(O)ccc(C(=O)COc2ccc(F)cc2)c1O | -154*
Cc1ccc2nc(CSc3nc(C)cc(C)c3C#N)[nH]c2c1 | -70*
COc1cc(/C=C/c2ccc3c(Br)cc(Br)c(O)c3n2)ccc1O | 65
c1c2c(cc3sc(N4CCOCC4)nc13)OCO2 | -64*
CCCNC(=O)c1cc(-c2ccc(Br)cc2)on1 | -85*
O=C(Nc1ccc2oc(-c3ccccc3F)nc2c1)c1ccc([N+](=O)[O-])o1 | -142*
CCOc1ccc(N(CC(=O)Nc2ccc(C)cc2)S(C)(=O)=O)cc1 | -113*
COCc1nc(-c2ccc(-c3ccc(OC)cc3)nc2OC)no1 | -123*
Cc1cnc(C(=O)Nc2ccc3c(c2)CCC3)cn1 | -136*
CCc1ccc(C(=O)/C=C/c2ccc([N+](=O)[O-])o2)cc1 | -151*
CCc1nc(N)nc(N)c1-c1ccc(Cl)cc1 | 85
SMILES | aSyn UTR act
CCc1c(C(=O)N/N=C/c2ccc(OCc3ccc(F)cc3)c(OC)c2)nnn1-c1nonc1N | -128*
COc1ccc(N=c2oc3ccccc3cc2C(=O)Nc2ccccn2)cc1OC | -107*
C/C(Cl)=C\Cn1c(O)c(N=NC(N)=S)c2cc(Br)ccc21 | 70
COc1ccc(NC(=O)CCOc2ccccc2)cc1 | -126*
COc1ccc(C2C(O)C(c3c[nH]c4ccccc34)=NN2C(=O)CCl)cc1 (stereo unspecified) | 108
Clc1cc2nc3ccccn3c2cc1Cl | -115*
COc1ccccc1C(=O)N(C)c1nnc(-c2ccccc2)s1 | -117*
CC(C)(C)c1ccc(S(=O)(=O)CCc2ccccn2)cc1 | -96*
c1ccc(Cn2c(-c3cncs3)nc3ccccc32)cc1 | -92*
Cc1cccc(NC(=O)Nc2ccc(F)cc2)n1 | -91*
COC(=O)c1nn(-c2ccc3c(c2)CCN3C(C)=O)cc1O | 91
Cc1cccc(NC(=O)c2cc(-c3cc(Cl)ccc3O)n[nH]2)c1 | -224*
O=C(NC(=S)NNC(=O)c1cnccn1)c1ccc(Cl)cc1 | 61
Cc1occc1-c1nc(-c2ccncc2)no1 | -77*
C/C(=N/NC(=O)c1ccoc1C)c1ccc(NC(=O)c2ccncc2)cc1 | -206*
O=C(O)c1ccccc1C(=O)NNc1cccc(Cl)n1 | -108*
Cc1cccn2cc(CNc3ccccc3)nc12 | -73*
Cc1occc1C(=O)N/N=C/c1cccc2ccccc12 | -200*
CCN(CC)CCCN(C(=O)c1cccs1)c1nc(-c2ccc(OC)cc2)cs1 | -101*
CC[n+]1c(/C=C/Nc2ccccc2)sc2ccccc21 | -83*
CCSc1cnn(-c2ccccc2)c(=O)c1Cl | -92*
Cc1ccc2[nH]cc(/C=C/c3cc[n+](C)cc3)c2c1 | 65
Cc1cc(C)n(-c2nc(NCCN(C)C)c3c4c(sc3n2)CCCC4)n1 | 116
O=C(Nc1nnc(Cc2ccccc2)s1)c1ccco1 | -95*
C/C(=N\NC(=O)CN1CCCCC1)c1cccc([N+](=O)[O-])c1 | -93*
SMILES | aSyn UTR act
O=C(NCc1ccccc1)c1cc(-c2cccs2)on1 | -95*
O=C(Cn1cc(C(F)(F)F)ccc1=O)NCc1ccc(F)cc1 | -75*
Oc1ccc2ccccc2c1CNc1cnc2ccccc2c1 | -97*
Cc1cccn2c(=O)c3cc(C(=O)NCCN4CCOCC4)c(=N)n(CCc4ccccc4)c3nc12 | -128*
CC(=O)Nc1ccc(-c2csc(NCCc3ccccc3)n2)cc1 | -141*
Fc1ccc(-c2nnn(Cc3ccc(F)cc3Cl)n2)cc1 | -71*
CS(=O)(=O)c1ccc2nc(NC(=O)c3ccccc3Br)sc2c1 | -104*
Nc1ccc2nc(-c3ccc(Cl)cc3)[nH]c2c1 | -176*
